VLA-4 inh – inhibition in a human VLA-4 binding assay; inhibition, % (about 7 µM as worked out from the volumes in the protocol); actives 0.2% (n = 330,000); VLA-4 expressing cells, ligand binding flow cytometry; P13612; in the data active means inhibition above about 50%
GRK2 inh – inhibitors of human GRK2 displacing RNA aptamer; P25098; bead flow cytometry, FAM-aptamer displacement from GRK2; inhibition of aptamer binding, % at 10 µM; actives 0.59% (n = 330,000);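 active means inhibition of aptamer binding above 40%, roughly 3 SD of noise, on plates passing a quality check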;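 further: median bead fluorescence of bound FAM aptamer so fluorescent compounds give negative values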
Target sequence (P25098 whole entry, looked up): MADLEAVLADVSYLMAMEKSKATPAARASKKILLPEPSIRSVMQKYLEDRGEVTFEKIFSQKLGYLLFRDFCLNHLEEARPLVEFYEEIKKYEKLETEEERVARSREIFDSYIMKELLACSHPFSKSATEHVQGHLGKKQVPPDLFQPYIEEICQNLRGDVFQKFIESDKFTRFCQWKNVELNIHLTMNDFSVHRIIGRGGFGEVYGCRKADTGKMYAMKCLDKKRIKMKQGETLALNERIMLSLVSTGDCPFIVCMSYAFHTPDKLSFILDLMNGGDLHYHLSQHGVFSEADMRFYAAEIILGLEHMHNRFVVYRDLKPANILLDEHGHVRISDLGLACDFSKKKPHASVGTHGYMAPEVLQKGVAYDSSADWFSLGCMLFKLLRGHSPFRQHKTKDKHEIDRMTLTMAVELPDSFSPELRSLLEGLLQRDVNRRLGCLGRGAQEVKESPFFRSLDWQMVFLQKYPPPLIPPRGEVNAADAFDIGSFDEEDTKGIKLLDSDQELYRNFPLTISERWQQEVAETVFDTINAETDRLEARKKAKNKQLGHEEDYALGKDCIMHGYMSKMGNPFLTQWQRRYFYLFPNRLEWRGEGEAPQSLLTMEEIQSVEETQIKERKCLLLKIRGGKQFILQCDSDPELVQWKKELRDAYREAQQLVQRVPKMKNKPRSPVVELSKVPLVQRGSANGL
APOBEC3G inh – inhibitors of human APOBEC3G DNA deaminase. Q9HC16. recombinant A3G, ssDNA deamination FAM/TAMRA fluorescence. inhibition, % at 20 µM. actives 0.28% (n = 330,000);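 active means inhibition of at least 40% at 20 µM, with no more than 30% in the related APOBEC3A deaminase screen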;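 further: plate controls were DMSO wells with A3G for no effect and wells lacking A3G enzyme for full effect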
APOBEC3A inh – inhibitors of human APOBEC3A DNA deaminase; P31941; recombinant A3A, FAM/TAMRA ssDNA deamination fluorescence; inhibition, % at 20 µM; actives 0.41% (n = 330,000);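 active means at least 40% inhibition at 20 µM here, with at most 30% in a related deaminase screen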;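 further: plate controls were A3A with DMSO for no effect and wells lacking A3A enzyme for full effect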
GRK2 CP1 – confirmation of human GRK2 inhibitors displacing RNA aptamer; shares compounds with GRK2 inh; aptamer displacement, % at 10 µM; bead-bound GRK2, FAM-aptamer displacement, flow cytometry; actives 4% (n = 2,000); AID 504451;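 active means aptamer displacement above 40%, near three times the noise of non-fluorescent compounds, on plates passing quality checks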;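 further: negative values mostly reflect intrinsic compound fluorescence rather than true enhancement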
FAM quench CP1 – quenches fluorescent RNA aptamer, GRK2 hit artifact. fluorescence response (% of DMSO), % at 10 µM. Carboxyfluorescein RNA aptamer on beads, flow cytometry quenching; active compounds read low. 2,000 tested, under 10 active. AID 504580. shares compounds with GRK2 inh;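 active means compounds that quench the bead-bound fluorescent RNA probe, cutting fluorescence to under half of the solvent control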;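 further: counterscreen run without GRK2 so only probe quenching by compound is measured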
GRK2 confirm 2 – human GRK2 inhibition confirmation, cherry pick 2; shares compounds with GRK2 inh; inhibition of aptamer binding, % at 10 µM; 360 tested, under 10 active; bead-bound GRK2, FAM-aptamer displacement, flow cytometry;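 active means inhibition of aptamer binding above 40%, about triple the noise seen with nonglowing compounds, on plates passing quality control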;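 further: negative values mostly come from compounds that fluoresce themselves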
FAM quench SP – quenches fluorescent RNA aptamer, GRK2 hit artifact; shares compounds with GRK2 inh; carboxyfluorescein RNA aptamer beads, flow cytometry quenching; active compounds read low; fluorescence response vs DMSO, % at 10 µM; 360 tested, under 10 active;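 active means response vs DMSO under 50%, meaning signal dropped by over half, treated as fluorescence quencher; inconclusive means no clear call, values can overlap the other calls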;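 further: labelled aptamer on streptavidin beads without GRK2 as a quench counter-screen; 100% = bead fluorescence of DMSO wells and lower means quenching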
Active calls of the source: *; ? = inconclusive; nt = no result given. This is a sample that favours compounds with a hit; in the whole collection about 1.4% have one here.

SMILES | VLA-4 inh | GRK2 inh | APOBEC3G inh | APOBEC3A inh | GRK2 CP1 | FAM quench CP1 | others
CCN1C(=NCCc2ccc(Br)cc2)N[C@@H](c2ccccc2)[C@H](C(=O)OC)[C@H]1C | 22 | 0 | 9 | 39 | nt | nt
COc1ccccc1N1CCN(Cc2nc3ccccc3c(=O)n2CC(C)=O)CC1 | 1 | 0 | -8 | -3 | nt | nt | GRK2 confirm 2=16;FAM quench SP=?
CC1=NN(c2ccc(C)cc2)C(=O)/C1=C\C=C\c1ccccc1 | 18 | 2 | 4 | 14 | nt | nt
Nc1nc(O)c(N=Nc2ccc(S(N)(=O)=O)cc2)c(=O)[nH]1 | -17 | 44* | 8 | 2 | 4 | 98
O=S(=O)(Nc1ncnc2sc3c(c12)CCC3)c1ccc2ccccc2c1 | 6 | 4 | -4 | -14 | nt | nt
CCN1CCN(c2ccc(S(=O)(=O)N3CCCCC3)cc2NC(=O)c2cccc(OC(F)F)c2)CC1 | 10 | 0 | 3 | 39 | nt | nt
CC1CCN(S(=O)(=O)c2cccc(C(=O)NCC3CCCO3)c2)CC1 (stereo not drawn) | 10 | 0 | -6 | -1 | nt | nt
O=C(NCC1CCCO1)C1CCCN1C(=O)Nc1ccc(Cl)c(Cl)c1 (stereo not drawn) | 3 | 53* | -8 | -2 | -5 | 99
COc1cc(Cl)c(S(=O)(=O)N2CCCC2)cc1Cl | 15 | 0 | -13 | -4 | nt | nt
Nc1cccc(S(=O)(=O)Nc2ccc(Br)cc2)c1 | 5 | 0 | -5 | -4 | nt | nt
Cc1cccc2nc(-c3cccc(NC(=O)c4ccc(Cl)cc4)c3)cn12 | -15 | 0 | 7 | 2 | nt | nt
O=C(c1ccc(CN2CCc3ccccc3C2)cc1)N1CCc2ccccc2C1 | 14 | 0 | 0 | 1 | nt | nt
O=C(NCCc1ccccc1)C1c2ccccc2C(=O)N1Cc1cccs1 (stereo not drawn) | -7 | 3 | 2 | 4 | nt | nt
CC(Oc1ccc2c3c(c(=O)oc2c1)CCC3)C(=O)NCc1ccccn1 (stereo not drawn) | 11 | 2 | 6 | -1 | nt | nt
COCCN1C(=O)N[C@@H](c2cccc(F)c2)C(C(=O)OC)=C1C | -8 | 91* | -4 | -3 | 0 | 105
O=[N+]([O-])c1cc(CN2CCN(c3cccc(C(F)(F)F)c3)CC2)c2cccnc2c1O | 19 | 0 | 7 | 7 | nt | nt
O=[N+]([O-])c1cc(C(F)(F)F)ccc1Sc1ccc2ccccc2n1 | -5 | 39 | -1 | -3 | -1 | 84
CCOc1ccc(NC(=O)c2ccc(F)cc2F)cc1 | 17 | 1 | -8 | -1 | nt | nt
Cc1ccc(S(=O)(=O)N2CCN(C(=O)COC(=O)CCc3ccccc3)CC2)c(C)c1 | 42 | 0 | 4 | 3 | nt | nt
Cc1ccc(CNC(=O)CC(C)S(=O)(=O)c2ccc3c(c2)NC(=O)C(C)S3)cc1 (stereo not drawn) | 0 | 3 | 1 | 1 | nt | nt | GRK2 confirm 2=1;FAM quench SP=100
CC(C)CCNC(=O)CCn1c(=S)oc2ccccc21 | -5 | 43* | -8 | -6 | 1 | 97
COc1cccc(CN2CCC(C(=O)N3CCN(c4ccccc4F)CC3)CC2)c1OC | 5 | 60* | 1 | 0 | nt | nt | GRK2 confirm 2=-3;FAM quench SP=100
CC(C)(C)OC(=O)N1CCC(c2cc(=O)n3[nH]c(-c4ccc(Cl)cc4)cc3n2)CC1 | -1 | 88* | -2 | 1 | -26 | 94
COc1ccc(C(=O)NNC(=O)CSc2nc3c([nH]2)c(=O)n(C)c(=O)n3C)cc1 | -1 | 100* | -3 | 0 | 2 | 97
CC12CCC3C(CCC4N(CCO)CCC34C)C1CCC2O (stereo not drawn) | 24 | 49* | -9 | -3 | -1 | 106
SMILES | VLA-4 inh | GRK2 inh | APOBEC3G inh | APOBEC3A inh | GRK2 CP1 | FAM quench CP1 | others
O=C(NC(CC1CCCCC1)C(=O)O)c1ccccc1 (stereo not drawn) | 3 | 99* | -13 | -4 | 6 | 102
CCC(C)(C)NC(=O)c1ccc2c(c1)S(=O)(=O)c1ccccc1C2=O | 17 | 54* | -5 | -3 | -1 | 99
COc1cccc(OC)c1OC(=O)C1CC(=O)N(c2ccc3c(c2)OCCO3)C1 (stereo not drawn) | 6 | 2 | 8 | 32 | nt | nt | GRK2 confirm 2=30;FAM quench SP=104
Cn1c(=O)[nH]c(=O)c2c1nc(Br)n2CC(O)COc1ccccc1 (stereo not drawn) | 10 | 75* | -10 | -4 | -4 | 102
Cc1nc([N+](=O)[O-])cn1CC(=O)Nc1ccc(F)c(Cl)c1 | 2 | 51* | 1 | -4 | -1 | 95
COc1cc(/C=N/NC(=O)c2ccccc2O)ccc1OCC(=O)Nc1ccccc1 | -4 | 0 | -7 | -6 | nt | nt
COc1cccc(OC)c1C(=O)N1CCN(Cc2ccc3c(c2)OCO3)CC1 | -4 | 17 | -2 | -1 | nt | nt
NS(=O)(=O)c1ccc(N=Nc2c[nH]c(=O)c(O)c2)cc1 | 0 | 7 | 11 | 12 | nt | nt
O=C(NNC(=O)c1ccccc1-n1cccc1)c1ccccc1 | 33 | 0 | -9 | 0 | nt | nt
CC(=O)Nc1ccc(NC(=O)CSc2nc(N)c(NC(=O)c3ccco3)c(=O)[nH]2)cc1 | 9 | 0 | 2 | 3 | nt | nt
O=C1C=C(NCc2ccco2)CC(c2ccc(Cl)cc2)C1 (stereo not drawn) | 6 | 86* | -2 | -1 | -1 | 98
COc1ccc(/C=C2\CCn3c2nc2cc(C(=O)O)ccc2c3=O)cc1 | -1 | 41* | 2 | 3 | nt | nt | GRK2 confirm 2=0;FAM quench SP=99
O=C(Nc1ccc2c(c1)OCCO2)c1ccc(Br)s1 | 15 | 0 | nt | nt | 3 | 102
CC(C)(C)OC(=O)N1CCC(c2cc(=O)n3[nH]cc(C(=O)Nc4ccc(F)c(Cl)c4)c3n2)CC1 | 1 | 1 | -1 | 0 | nt | nt
COCCOC(=O)c1c(NC(=O)CN(C)c2ccccc2)sc(C(N)=O)c1C | -9 | 4 | -3 | 2 | nt | nt
CCOc1cc(CNC(=O)CCCn2c(=O)c3cccn3c3cccnc32)cc(OCC)c1OCC | 2 | 2 | -5 | -4 | nt | nt
C/C(Cn1nnc2ccccc21)=N\OC(=O)c1ccccc1C | -21 | 75* | -8 | -4 | -17 | 96
CCOc1ncccc1C(=O)OCc1ccccc1 | -6 | 0 | -1 | 1 | nt | nt
NC(CO)C(O)c1ccc([N+](=O)[O-])cc1 (stereo not drawn) | 29 | 98* | -1 | 4 | 1 | 99
O=C(C[n+]1cccc(C(=O)Nc2ccccc2)c1)c1ccc([N+](=O)[O-])cc1 | 3 | 0 | 1 | -6 | nt | nt
CCOc1ccc(OCC)c(S(=O)(=O)NCc2cccnc2)c1 | 0 | 0 | 5 | -2 | nt | nt
Cc1cc(N)c2cc(NC(=O)/C=C/c3ccccc3Cl)ccc2n1 | 20 | 0 | -13 | 7 | nt | nt
O=C(NCC1CCCO1)c1cccc(NC(=O)c2ccc(Br)cc2)c1 (stereo not drawn) | -7 | 5 | -9 | 0 | nt | nt
